Experimental data published in PubChem BioAssay (NCI).
The panel holds about 83,000 compounds, 20% with a hit somewhere; the sample as a whole holds those more often.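 Values shown are percent growth following 48 h exposure of cells in 96-well plates to a single concentration of compound; below 10 was considered active.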 Values without a mark were called inactive. Active and inactive are the calls of the source.

Assays:
Test in all cases: NCI-60 one-dose screen, 48 h (100 = growth as untreated, 0 = no growth, -100 = all killed)
Details in all cases: 10 µM unless noted
[1] = test system: SR leukemia
[2] = test system: RPMI-8226 leukemia
[3] = test system: OVCAR-8 ovarian
[4] = test system: OVCAR-5 ovarian
[5] = test system: OVCAR-4 ovarian
[6] = test system: OVCAR-3 ovarian
[7] = test system: HS 578T breast
[8] = test system: NCI/ADR-RES ovarian
[9] = test system: T-47D breast
[10] = test system: BT-549 breast
[11] = test system: MDA-MB-435 melanoma
[12] = test system: SW-620 colon
[13] = test system: MCF7 breast
[14] = test system: HCT-116 colon
[15] = test system: HCC-2998 colon
[16] = test system: KM12 colon
[17] = test system: IGROV1 ovarian
[18] = test system: SK-OV-3 ovarian

| Structure (SMILES) | growth [1] | growth [2] | growth [3] | growth [4] | growth [5] | growth [6] | growth [7] | growth [8] | growth [9] | growth [10] | growth [11] | growth [12] | growth [13] | growth [14] | growth [15] | growth [16] | growth [17] | growth [18] |
| --- | --- | --- | --- | --- | --- | --- | --- | --- | --- | --- | --- | --- | --- | --- | --- | --- | --- | --- |
| CC(=O)OC1Oc2cc(C)c(C)cc2-c2oc(=O)c(-c3ccccc3)cc21 (stereo unspecified) | -42.2% (active) | -18.1% (active) | 24.4% | 67.9% | 42% | -39.9% (active) | -19.5% (active) | 25.3% | 43.8% | 24.9% | -19.6% (active) | 16.3% | 10.9% | 14% | 41.4% | 7.26% (active) | – | – |
| CN1CCC[C@@H]1CCO[C@](C)(c1ccccc1)c1ccc(Cl)cc1 | 59.7% | 70.4% | 88.1% | 73.6% | 75.6% | 100% | 80.9% | 76.5% | 56.1% | 69.1% | 49.8% | 80% | 63.3% | 47.9% | 61.8% | 88% | 63.6% | – |
| Cn1c(=O)c2[nH]c(=S)n(Cc3ccccc3)c2n(C)c1=O | 91.4% | 119% | 111% | 105% | 98.9% | 104% | 101% | 99.2% | 98.8% | 106% | 119% | 100% | 101% | 98.2% | – | 109% | 108% | – |
| CCOc1cc(/C=C/C(=O)CC(=O)/C=C/c2ccc(OC(=O)CNc3nc4ccc(OC)cc4s3)c(OCC)c2)ccc1OC(=O)CNc1nc2ccc(OC)cc2s1 | -27.3% (active) | -27.2% (active) | 28.6% | – | 69.5% | 77.8% | 23% | 82.3% | 79.7% | -1.58% (active) | -22.2% (active) | 17.9% | 9.28% (active) | 4.31% (active) | 39.6% | 9.4% (active) | -26.5% (active) | 89.5% |
| NS(=O)(=O)c1ccc(N2CC(c3nc4ccccc4[nH]3)CC2=O)cc1 (stereo unspecified) | 95.5% | 103% | 99.9% | – | 97.3% | 104% | 98.2% | 103% | 88.8% | – | 104% | 104% | – | 104% | 99.1% | 97.6% | 97.2% | 89.7% |
| COc1cc(Cl)cc(-c2nn(-c3cccc(NC(=O)c4cc(C(F)(F)F)cc(C(F)(F)F)c4)c3)cc2-c2ccncc2)c1 | 41% | 43.6% | 55.4% | – | 72.1% | 25.5% | 81.1% | 67.8% | 53.4% | 96.8% | 80% | 86.2% | 57.8% | 35.2% | 78.3% | 55.5% | 100% | 83.4% |
| C/C(=C\CCc1ccoc1)CC/C=C(\C)CCCNc1ccc(F)cc1 | 83.4% | 53.8% | 101% | – | 75.2% | 99.9% | 109% | – | 77.8% | 97.1% | 99.2% | 90.6% | 92.8% | 85.2% | 111% | 96.3% | 91.7% | 101% |
| C[C@@H]1[C@H]2[C@H](C=C3[C@@H]4CC[C@H]5Cc6nc7c(nc6C[C@]5(C)[C@H]4C[C@@H](O)[C@@]32C)C[C@@H]2CC[C@H]3C4=C[C@@H]5O[C@@]6(CC[C@](C)(CO)O6)[C@@H](C)[C@@]5(O)[C@@]4(C)[C@H](O)C[C@@H]3[C@@]2(C)C7)O[C@]12CCC(C)(C)O2 | 2.45% (active) | -29.9% (active) | 50.9% | – | 55.5% | 50% | -4.77% (active) | 54% | 7.03% (active) | 3.41% (active) | 51.8% | 8.02% (active) | 15.5% | 9.68% (active) | 66.5% | 28.7% | 38.6% | 9.45% (active) |
| COc1cc(/C=C/c2cc(/C=C/c3ccc(O)c(OC)c3)n(C(=O)Cc3ccccc3)n2)ccc1O | 4.44% (active) | -34.2% (active) | -17% (active) | – | 7.27% (active) | 1.55% (active) | 9.84% (active) | 21.7% | -7.75% (active) | – | -10.2% (active) | 4.63% (active) | -0.783% (active) | 1.23% (active) | 17.2% | 9.39% (active) | 11.4% | – |
